Article PMC5540273 (PLoS ONE, 2017)

Experiments:
Conditions in all cases: concentration: 1 μM,replicates: in singlicate; n = 1
[1] = system: JAK1(JH2domain-pseudokinase)
[2] = system: JAK2(JH1domain-catalytic)
[3] = system: JAK3(JH1domain-catalytic)
[4] = system: T1, JNK1
T1 construct: gene MAPK8

[5] = system: T2, JNK2
T2 construct: gene MAPK9

[6] = system: T3, JNK3
T3 construct: gene MAPK10

[7] = system: KIT-autoinhibited
[8] = system: KIT
[9] = system: LATS1
[10] = system: LATS2
[11] = system: LCK
[12] = system: LIMK1
[13] = system: LIMK2
[14] = system: T4, LKB1
T4 construct: gene STK11

[15] = system: T5, LOK
T5 construct: gene STK10

[16] = system: LRRK2
[17] = system: LTK
[18] = system: LYN
[19] = system: T6, LZK
T6 construct: gene MAP3K13

[20] = system: MAK
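Also: KINOMEscan kinase panel screen.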

| SMILES | %Inh [1] [%] | %Inh [2] [%] | %Inh [3] [%] | %Inh [4] [%] | %Inh [5] [%] | %Inh [6] [%] | %Inh [7] [%] | %Inh [8] [%] | %Inh [9] [%] | %Inh [10] [%] | %Inh [11] [%] | %Inh [12] [%] | %Inh [13] [%] | %Inh [14] [%] | %Inh [15] [%] | %Inh [16] [%] | %Inh [17] [%] | %Inh [18] [%] | %Inh [19] [%] | %Inh [20] [%] |
| --- | --- | --- | --- | --- | --- | --- | --- | --- | --- | --- | --- | --- | --- | --- | --- | --- | --- | --- | --- | --- |
| CC(C)c1nc(-c2cccc(NS(=O)(=O)c3ccccc3)c2)c(-c2ccnc(Nc3ccc4c(c3)CN(C)CC4)n2)s1 [GSK1649598] | 0 | 20 | 75 | 84 | 87 | 94 | 21 | 99.9 | 6 | 27 | 99.8 | 100 | 100 | 0 | 97.5 | 0 | 5 | 98 | 45 | 53 |
| CC(=O)Nc1ccc(-c2cc3ncnc(SCC(=O)O)c3s2)cc1 | 7 | 0 | 17 | 7 | 0 | 0 | 26 | 79 | 0 | 20 | 1 | 0 | 0 | 0 | 5 | 0 | 0 | 9 | 0 | 52 |
| Cn1ccc2ncnc(Oc3ccc(NC(=O)Nc4ccnc(C(F)(F)F)c4)c(Cl)c3)c21 | 1 | 0 | 2 | 0 | 0 | 0 | 22 | 99.8 | 11 | 0 | 0 | 16 | 0 | 8 | 94 | 0 | 100 | 6 | 7 | 5 |
| Cn1ccc2ncnc(Oc3ccc(NC(=O)Nc4cccc(C(F)(F)F)c4)c(Cl)c3)c21 | 45 | 11 | 25 | 9 | 0 | 0 | 37 | 100 | 9 | 0 | 79 | 0 | 0 | 11 | 99.9 | 0 | 56 | 63 | 0 | 28 |
| CCn1c(-c2nonc2N)nc2cncc(Br)c21 [SB-738004] | 0 | 34 | 62 | 0 | 0 | 2 | 55 | 32 | 0 | 79 | 0 | 0 | 5 | 19 | 9 | 45 | 0 | 13 | 41 | 28 |
| CCn1c(-c2nonc2N)nc2cncc(CNC3CCNCC3)c21.Cl [SB-747651] | 0 | 19 | 0 | 25 | 6 | 3 | 0 | 0 | 0 | 53 | 0 | 14 | 13 | 0 | 0 | 43 | 25 | 0 | 8 | 29 |
| CS(=O)(=O)Nc1ccc(-c2ccnc3[nH]ccc23)cc1 [GSK993273] | 9 | 97.7 | 97.1 | 49 | 27 | 28 | 0 | 59 | 42 | 82 | 25 | 0 | 13 | 0 | 0 | 35 | 0 | 0 | 8 | 0 |
| Cn1cc(-c2cccc3c(N)c(C(N)=O)nnc23)cn1 | 61 | 32 | 38 | 14 | 5 | 8 | 16 | 5 | 3 | 0 | 5 | 2 | 7 | 0 | 15 | 57 | 29 | 12 | 0 | 0 |
| C[C@@H]1CNc2c(sc3ccc4nc(-c5ccncc5)ccc4c23)C(=O)N1 | 64 | 0 | 78 | 0 | 0 | 0 | 7 | 34 | 0 | 24 | 13 | 0 | 0 | 0 | 14 | 100 | 65 | 6 | 0 | 0 |
| Cc1ccc2c(-c3ccnc(Nc4ccc(C(F)(F)F)cc4)n3)cnn2n1 [GW819776] | 57 | 29 | 0 | 91.5 | 53 | 78 | 34 | 78 | 0 | 0 | 10 | 2 | 0 | 24 | 16 | 0 | 28 | 1 | 0 | 20 |
| C[C@@H]1CNc2c(sc3ccc4nc(-c5ccc(O)cc5)ccc4c23)C(=O)N1 | 36 | 53 | 94.6 | 18 | 0 | 6 | 0 | 54 | 17 | 13 | 0 | 4 | 0 | 0 | 19 | 93.5 | 83 | 4 | 0 | 46 |
| Cc1ccn2nc(-c3ccc(F)cc3)c(-c3ccncc3)c2c1.Cl [GW457859] | 75 | 50 | 0 | 43 | 91.4 | 93.4 | 0 | 26 | 2 | 0 | 12 | 0 | 0 | 10 | 0 | 0 | 0 | 0 | 44 | 17 |
| O=C(Nc1cccc(Oc2ccc3nccn3n2)c1)Nc1cccc(C(F)(F)F)c1 | 0 | 9 | 25 | 0 | 0 | 0 | 68 | 100 | 0 | 0 | 71 | 0 | 25 | 0 | 64 | 21 | 0 | 42 | 0 | 38 |
| O=C1NCCc2[nH]c(-c3ccncc3)cc21 | 26 | 73 | 87 | 30 | 24 | 45 | 0 | 14 | 23 | 34 | 9 | 5 | 2 | 0 | 6 | 31 | 0 | 0 | 2 | 21 |
| Cc1n[nH]c2cc(Nc3ccnc(Nc4cccc(CN5CCOCC5)c4)n3)ccc12 [GW682569] | 98.8 | 99.4 | 79 | 96.2 | 58 | 85 | 28 | 97.7 | 0 | 0 | 71 | 9 | 5 | 17 | 0 | 0 | 1 | 25 | 31 | 20 |
